# Data: paper PMC7862700, “An all-to-all approach to the identification of sequence-specific readers for epigenetic DNA modifications on cytosine”
# Key:
# Assay in all cases: DAPPL (digital affinity profiling via proximity ligation, sequencing); 10 mM Tris-HCl pH 7.5, 50 mM NaCl, 1 mM DTT, 4% glycerol, room temperature, 30 min; GST-TFs on glutathione beads, 16-mer random dsDNA library, 0.1% formaldehyde crosslink after washing; high values mean tight binding
# FLI1 = target: T1, FLI1 (Homo sapiens, UniProt Q01543 1-452); details: protein: recombinant; tags: N-terminal GST; dsDNA, one strand shown
# T1 sequence: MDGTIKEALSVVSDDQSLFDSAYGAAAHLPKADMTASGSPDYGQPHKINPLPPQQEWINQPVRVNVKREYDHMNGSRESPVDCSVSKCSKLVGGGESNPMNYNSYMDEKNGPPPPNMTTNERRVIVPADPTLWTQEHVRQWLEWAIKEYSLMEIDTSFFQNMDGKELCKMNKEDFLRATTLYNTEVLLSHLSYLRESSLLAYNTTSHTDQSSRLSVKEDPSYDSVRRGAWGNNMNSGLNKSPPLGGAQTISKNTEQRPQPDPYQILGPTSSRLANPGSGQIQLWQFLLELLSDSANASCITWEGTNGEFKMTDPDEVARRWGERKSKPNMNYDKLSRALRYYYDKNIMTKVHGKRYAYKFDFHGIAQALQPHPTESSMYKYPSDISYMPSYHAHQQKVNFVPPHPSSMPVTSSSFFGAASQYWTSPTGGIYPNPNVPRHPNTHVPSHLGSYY
# In short: (§1)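 A tag-only sample was pooled with DNA-barcoded human transcription factors that had been expressed in yeast as GST fusions and captured on glutathione beads. The pools were incubated for 30 min at room temperature with 200 nmole of a random double-stranded 16-mer DNA library in Tris/NaCl/DTT/glycerol buffer, then washed, crosslinked with 0.1% formaldehyde, proximity-ligated (BsaI/T4 ligase, 1 h, 37 °C), PCR-amplified and sequenced on an Illumina NextSeq500. Binding signal is each hexamer's read frequency for a factor divided by its frequency for the tag-only sample.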
# ELK1 = target: T2, ELK1 (Homo sapiens, UniProt P19419 1-428); details: protein: recombinant; tags: N-terminal GST; dsDNA, one strand shown
# T2 sequence: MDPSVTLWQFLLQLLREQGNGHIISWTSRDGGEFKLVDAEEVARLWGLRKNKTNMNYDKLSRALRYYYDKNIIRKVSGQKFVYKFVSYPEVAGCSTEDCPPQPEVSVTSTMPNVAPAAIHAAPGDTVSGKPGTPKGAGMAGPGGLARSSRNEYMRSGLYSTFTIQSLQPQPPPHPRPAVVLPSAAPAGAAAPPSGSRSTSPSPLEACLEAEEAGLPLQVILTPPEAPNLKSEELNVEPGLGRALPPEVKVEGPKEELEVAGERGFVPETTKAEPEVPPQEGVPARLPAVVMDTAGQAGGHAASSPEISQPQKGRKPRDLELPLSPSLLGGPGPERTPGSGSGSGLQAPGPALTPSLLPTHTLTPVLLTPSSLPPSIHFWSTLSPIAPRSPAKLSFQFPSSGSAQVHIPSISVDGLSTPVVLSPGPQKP
# In short: as §1
# GABPA = target: T3, GABPA (Homo sapiens, UniProt Q06546 1-454); details: protein: recombinant; tags: N-terminal GST; dsDNA, one strand shown
# T3 sequence: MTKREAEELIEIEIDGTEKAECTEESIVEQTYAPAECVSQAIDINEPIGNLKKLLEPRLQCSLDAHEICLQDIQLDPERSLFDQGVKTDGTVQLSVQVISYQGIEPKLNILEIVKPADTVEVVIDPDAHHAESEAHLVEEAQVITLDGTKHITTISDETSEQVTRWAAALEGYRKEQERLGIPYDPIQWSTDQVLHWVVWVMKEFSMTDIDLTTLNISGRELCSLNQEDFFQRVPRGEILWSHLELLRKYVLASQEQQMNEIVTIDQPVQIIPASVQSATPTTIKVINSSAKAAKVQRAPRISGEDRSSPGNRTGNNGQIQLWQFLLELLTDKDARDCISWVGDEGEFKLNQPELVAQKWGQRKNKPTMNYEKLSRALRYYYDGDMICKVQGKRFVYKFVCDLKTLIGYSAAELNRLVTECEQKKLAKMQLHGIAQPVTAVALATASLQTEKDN
# In short: as §1
# ERG = target: T4, ERG (Homo sapiens, UniProt P11308 1-479); details: protein: recombinant; tags: N-terminal GST; dsDNA, one strand shown
# T4 sequence: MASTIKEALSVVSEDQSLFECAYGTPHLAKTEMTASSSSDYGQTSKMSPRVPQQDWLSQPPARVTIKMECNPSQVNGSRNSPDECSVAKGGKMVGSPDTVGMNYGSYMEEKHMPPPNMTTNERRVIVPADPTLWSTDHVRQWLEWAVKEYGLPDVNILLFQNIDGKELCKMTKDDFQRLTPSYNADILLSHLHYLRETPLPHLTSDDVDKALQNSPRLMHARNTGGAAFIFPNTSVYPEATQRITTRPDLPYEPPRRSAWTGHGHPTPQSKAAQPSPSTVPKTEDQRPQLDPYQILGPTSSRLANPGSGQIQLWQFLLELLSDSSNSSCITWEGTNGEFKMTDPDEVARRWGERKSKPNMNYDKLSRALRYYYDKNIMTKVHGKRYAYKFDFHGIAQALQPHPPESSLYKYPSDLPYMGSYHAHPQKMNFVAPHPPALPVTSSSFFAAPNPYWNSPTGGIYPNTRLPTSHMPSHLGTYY
# In short: as §1
# ELF1 = ELF1 (Homo sapiens, UniProt P32519 1-619); details: protein: recombinant; tags: N-terminal GST; dsDNA, one strand shown
# In short: as §1
# EHF = target: T5, EHF (Homo sapiens, UniProt Q9NZC4 1-300); details: protein: recombinant; tags: N-terminal GST; dsDNA, one strand shown
# T5 sequence: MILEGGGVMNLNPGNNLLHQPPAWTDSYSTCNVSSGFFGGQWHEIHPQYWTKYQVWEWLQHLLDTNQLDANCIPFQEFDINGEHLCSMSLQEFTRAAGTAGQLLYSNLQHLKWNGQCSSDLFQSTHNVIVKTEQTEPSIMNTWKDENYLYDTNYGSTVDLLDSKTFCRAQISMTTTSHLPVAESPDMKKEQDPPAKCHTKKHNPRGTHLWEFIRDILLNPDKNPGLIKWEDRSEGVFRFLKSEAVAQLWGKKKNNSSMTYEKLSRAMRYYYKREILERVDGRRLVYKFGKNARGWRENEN
# In short: as §1
# SPI1 = SPI1 (Homo sapiens, UniProt P17947 1-270); details: protein: recombinant; tags: N-terminal GST; dsDNA, one strand shown
# In short: as §1
# SPIB = SPIB (Homo sapiens, UniProt Q01892 1-262); details: protein: recombinant; tags: N-terminal GST; dsDNA, one strand shown
# In short: as §1
# ELK3 = target: T6, ELK3 (Homo sapiens, UniProt P41970 1-407); details: protein: recombinant; tags: N-terminal GST; dsDNA, one strand shown
# T6 sequence: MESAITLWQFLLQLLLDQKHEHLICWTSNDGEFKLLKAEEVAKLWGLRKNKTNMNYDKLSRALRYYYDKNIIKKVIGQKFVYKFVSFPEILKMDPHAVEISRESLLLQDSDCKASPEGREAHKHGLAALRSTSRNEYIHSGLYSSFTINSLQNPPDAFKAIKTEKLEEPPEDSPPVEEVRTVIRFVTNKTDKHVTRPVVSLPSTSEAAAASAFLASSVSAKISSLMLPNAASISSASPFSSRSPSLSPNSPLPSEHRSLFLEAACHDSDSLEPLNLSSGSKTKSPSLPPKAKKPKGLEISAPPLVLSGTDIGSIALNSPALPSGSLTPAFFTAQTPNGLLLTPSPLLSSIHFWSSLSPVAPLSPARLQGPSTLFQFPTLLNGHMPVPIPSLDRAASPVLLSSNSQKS
# In short: as §1
# FEV = target: T7, FEV (Homo sapiens, UniProt Q99581 1-238); details: protein: recombinant; tags: N-terminal GST; dsDNA, one strand shown
# T7 sequence: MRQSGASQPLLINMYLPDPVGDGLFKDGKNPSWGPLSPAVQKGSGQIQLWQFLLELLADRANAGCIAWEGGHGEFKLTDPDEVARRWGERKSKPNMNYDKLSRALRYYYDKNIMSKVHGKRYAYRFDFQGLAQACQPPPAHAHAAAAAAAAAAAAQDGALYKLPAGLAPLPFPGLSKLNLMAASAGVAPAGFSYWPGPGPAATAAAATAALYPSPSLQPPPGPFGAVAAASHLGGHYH
# In short: as §1
# ETV5 = ETV5 (Homo sapiens, UniProt P41161 1-510); details: protein: recombinant; tags: N-terminal GST; dsDNA, one strand shown
# In short: as §1
# HSF1 = HSF1 (Homo sapiens, UniProt Q00613 1-529); details: protein: recombinant; tags: N-terminal GST; chain copies: 3; dsDNA, one strand shown
# In short: as §1
# SPIC = target: T8, SPIC (Homo sapiens, UniProt Q8N5J4 1-248); details: protein: recombinant; tags: N-terminal GST; dsDNA, one strand shown
# T8 sequence: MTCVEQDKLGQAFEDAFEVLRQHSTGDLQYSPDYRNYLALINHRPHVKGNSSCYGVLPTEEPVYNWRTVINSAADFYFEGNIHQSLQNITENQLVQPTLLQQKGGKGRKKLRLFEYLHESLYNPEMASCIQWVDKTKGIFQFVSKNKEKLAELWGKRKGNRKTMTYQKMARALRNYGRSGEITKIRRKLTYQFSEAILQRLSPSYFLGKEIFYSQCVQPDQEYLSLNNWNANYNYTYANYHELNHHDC
# In short: as §1
# ELF4 = ELF4 (Homo sapiens, UniProt Q99607 1-663); details: protein: recombinant; tags: N-terminal GST; dsDNA, one strand shown
# In short: as §1
# ELK4 = target: T9, ELK4 (Homo sapiens, UniProt P28324-2 1-405); details: protein: recombinant; tags: N-terminal GST; dsDNA, one strand shown
# T9 sequence: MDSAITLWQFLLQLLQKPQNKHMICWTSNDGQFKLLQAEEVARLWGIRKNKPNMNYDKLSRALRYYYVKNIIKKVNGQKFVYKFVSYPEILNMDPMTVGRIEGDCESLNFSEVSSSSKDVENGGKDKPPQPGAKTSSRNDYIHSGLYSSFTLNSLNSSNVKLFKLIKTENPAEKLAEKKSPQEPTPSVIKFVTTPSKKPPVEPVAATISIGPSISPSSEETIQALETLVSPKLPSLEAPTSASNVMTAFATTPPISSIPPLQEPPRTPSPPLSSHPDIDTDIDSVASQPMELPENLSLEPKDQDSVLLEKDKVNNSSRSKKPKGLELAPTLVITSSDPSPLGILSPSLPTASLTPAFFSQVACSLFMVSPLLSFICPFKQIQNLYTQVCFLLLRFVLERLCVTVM
# In short: as §1
# ETV2 = target: T10, ETV2 (Homo sapiens, UniProt O00321 1-342); details: protein: recombinant; tags: N-terminal GST; dsDNA, one strand shown
# T10 sequence: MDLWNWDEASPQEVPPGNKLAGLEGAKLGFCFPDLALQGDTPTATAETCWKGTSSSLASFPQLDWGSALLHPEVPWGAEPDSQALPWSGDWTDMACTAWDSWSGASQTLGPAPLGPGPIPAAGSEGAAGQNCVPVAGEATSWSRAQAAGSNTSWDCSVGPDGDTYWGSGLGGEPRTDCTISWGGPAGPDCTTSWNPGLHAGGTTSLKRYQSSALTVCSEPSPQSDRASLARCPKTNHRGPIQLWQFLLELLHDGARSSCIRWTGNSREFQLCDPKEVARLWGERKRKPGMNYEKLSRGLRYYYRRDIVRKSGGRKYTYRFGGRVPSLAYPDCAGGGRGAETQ
# In short: as §1
# ELF3 = target: T11, ELF3 (Homo sapiens, UniProt P78545 1-371); details: protein: recombinant; tags: N-terminal GST; dsDNA, one strand shown
# T11 sequence: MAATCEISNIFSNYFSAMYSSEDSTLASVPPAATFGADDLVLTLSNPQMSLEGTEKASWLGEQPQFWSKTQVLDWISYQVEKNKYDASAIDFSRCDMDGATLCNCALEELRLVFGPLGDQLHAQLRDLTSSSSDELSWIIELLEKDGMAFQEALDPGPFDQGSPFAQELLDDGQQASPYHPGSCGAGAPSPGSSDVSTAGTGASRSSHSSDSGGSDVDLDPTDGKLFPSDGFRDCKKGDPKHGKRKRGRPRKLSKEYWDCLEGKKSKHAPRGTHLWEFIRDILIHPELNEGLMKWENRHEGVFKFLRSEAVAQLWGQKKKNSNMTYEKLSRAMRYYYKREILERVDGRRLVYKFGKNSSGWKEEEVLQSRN
# In short: as §1
# CRX = CRX (Homo sapiens, UniProt O43186 1-299); details: protein: recombinant; tags: N-terminal GST; dsDNA, one strand shown
# In short: as §1
# ETV1 = ETV1 (Homo sapiens, UniProt P50549 1-477); details: protein: recombinant; tags: N-terminal GST; dsDNA, one strand shown
# In short: as §1
# Chain of ETV1 (P50549 whole entry): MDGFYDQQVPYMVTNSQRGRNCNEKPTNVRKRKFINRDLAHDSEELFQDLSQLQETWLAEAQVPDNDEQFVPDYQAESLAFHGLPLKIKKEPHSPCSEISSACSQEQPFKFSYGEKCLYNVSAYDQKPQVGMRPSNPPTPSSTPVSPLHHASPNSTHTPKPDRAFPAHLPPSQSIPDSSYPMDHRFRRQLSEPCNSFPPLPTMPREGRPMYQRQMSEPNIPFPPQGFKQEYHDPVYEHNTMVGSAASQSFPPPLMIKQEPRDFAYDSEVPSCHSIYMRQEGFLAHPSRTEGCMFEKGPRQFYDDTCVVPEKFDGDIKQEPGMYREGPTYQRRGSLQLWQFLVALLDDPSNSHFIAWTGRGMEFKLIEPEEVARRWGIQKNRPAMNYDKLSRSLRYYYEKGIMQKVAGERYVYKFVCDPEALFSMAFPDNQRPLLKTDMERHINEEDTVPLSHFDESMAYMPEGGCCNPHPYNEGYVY
# Chain of SPIB (Q01892 whole entry): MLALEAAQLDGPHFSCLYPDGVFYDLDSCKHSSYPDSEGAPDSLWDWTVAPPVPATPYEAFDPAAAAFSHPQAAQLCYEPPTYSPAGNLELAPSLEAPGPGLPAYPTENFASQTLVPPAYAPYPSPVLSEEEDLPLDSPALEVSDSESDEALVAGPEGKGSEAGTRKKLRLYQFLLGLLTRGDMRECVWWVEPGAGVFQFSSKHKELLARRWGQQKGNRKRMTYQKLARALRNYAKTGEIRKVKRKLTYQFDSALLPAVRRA
# Chain of ETV5 (P41161 whole entry): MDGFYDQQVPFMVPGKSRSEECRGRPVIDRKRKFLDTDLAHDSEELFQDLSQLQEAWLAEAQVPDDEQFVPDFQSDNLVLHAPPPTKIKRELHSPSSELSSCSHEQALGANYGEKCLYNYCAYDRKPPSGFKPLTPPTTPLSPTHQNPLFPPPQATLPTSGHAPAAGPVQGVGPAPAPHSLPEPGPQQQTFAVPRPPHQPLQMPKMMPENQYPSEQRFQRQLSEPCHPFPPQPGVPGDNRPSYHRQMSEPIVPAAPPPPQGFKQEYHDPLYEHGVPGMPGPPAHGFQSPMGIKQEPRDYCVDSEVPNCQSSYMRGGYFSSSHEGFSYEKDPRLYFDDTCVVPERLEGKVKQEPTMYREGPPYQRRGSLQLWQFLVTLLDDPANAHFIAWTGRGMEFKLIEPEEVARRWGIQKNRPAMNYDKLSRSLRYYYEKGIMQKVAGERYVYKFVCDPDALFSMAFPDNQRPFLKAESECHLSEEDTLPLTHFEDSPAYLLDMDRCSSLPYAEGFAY
# Chain of ELF1 (P32519 whole entry): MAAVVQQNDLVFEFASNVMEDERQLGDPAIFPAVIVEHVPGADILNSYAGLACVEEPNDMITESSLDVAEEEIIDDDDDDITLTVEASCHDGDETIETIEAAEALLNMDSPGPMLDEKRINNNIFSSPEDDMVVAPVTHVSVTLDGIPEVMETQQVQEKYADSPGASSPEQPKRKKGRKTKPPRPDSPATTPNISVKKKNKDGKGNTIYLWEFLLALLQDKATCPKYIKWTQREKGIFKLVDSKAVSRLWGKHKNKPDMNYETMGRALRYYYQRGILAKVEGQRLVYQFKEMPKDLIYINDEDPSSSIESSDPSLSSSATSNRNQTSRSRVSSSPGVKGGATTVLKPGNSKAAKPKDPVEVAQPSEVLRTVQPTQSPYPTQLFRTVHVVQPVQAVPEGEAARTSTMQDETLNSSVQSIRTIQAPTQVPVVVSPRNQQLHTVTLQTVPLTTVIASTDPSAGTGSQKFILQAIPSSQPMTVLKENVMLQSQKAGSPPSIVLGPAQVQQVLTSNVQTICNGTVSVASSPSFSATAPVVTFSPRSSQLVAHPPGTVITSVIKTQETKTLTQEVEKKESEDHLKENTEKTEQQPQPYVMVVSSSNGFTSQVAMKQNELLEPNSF
# Chain of HSF1 (Q00613 whole entry): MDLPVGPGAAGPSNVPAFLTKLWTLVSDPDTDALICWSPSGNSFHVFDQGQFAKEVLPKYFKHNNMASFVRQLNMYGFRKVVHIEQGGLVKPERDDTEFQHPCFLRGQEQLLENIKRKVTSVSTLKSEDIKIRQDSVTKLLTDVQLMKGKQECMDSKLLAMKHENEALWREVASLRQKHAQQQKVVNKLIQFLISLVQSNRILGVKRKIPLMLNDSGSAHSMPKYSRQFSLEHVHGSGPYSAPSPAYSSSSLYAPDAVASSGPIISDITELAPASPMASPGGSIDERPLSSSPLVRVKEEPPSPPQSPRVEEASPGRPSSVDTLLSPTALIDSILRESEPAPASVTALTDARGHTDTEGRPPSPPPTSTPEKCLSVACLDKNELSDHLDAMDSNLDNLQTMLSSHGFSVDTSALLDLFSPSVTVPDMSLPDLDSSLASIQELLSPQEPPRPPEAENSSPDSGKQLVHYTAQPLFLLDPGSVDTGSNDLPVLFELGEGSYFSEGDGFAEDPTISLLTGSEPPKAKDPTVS
# Chain of ELF4 (Q99607 whole entry): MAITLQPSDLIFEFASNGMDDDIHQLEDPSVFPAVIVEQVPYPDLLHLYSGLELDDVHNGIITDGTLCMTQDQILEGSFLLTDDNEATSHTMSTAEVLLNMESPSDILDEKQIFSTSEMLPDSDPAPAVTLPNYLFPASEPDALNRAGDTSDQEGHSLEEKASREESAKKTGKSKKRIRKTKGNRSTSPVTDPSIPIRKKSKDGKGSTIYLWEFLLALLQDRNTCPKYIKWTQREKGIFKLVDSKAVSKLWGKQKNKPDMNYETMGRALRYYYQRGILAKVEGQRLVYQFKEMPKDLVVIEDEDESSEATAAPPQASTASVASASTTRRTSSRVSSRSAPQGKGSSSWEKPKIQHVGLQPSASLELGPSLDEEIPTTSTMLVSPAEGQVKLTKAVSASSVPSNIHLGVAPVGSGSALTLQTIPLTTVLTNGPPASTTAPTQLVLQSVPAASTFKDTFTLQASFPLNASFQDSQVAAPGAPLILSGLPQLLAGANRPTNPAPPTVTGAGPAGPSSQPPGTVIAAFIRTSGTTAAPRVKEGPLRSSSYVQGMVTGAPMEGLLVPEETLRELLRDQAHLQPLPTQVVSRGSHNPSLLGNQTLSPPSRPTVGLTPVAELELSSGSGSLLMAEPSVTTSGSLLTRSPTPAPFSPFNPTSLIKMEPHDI
# Chain of CRX (O43186 whole entry): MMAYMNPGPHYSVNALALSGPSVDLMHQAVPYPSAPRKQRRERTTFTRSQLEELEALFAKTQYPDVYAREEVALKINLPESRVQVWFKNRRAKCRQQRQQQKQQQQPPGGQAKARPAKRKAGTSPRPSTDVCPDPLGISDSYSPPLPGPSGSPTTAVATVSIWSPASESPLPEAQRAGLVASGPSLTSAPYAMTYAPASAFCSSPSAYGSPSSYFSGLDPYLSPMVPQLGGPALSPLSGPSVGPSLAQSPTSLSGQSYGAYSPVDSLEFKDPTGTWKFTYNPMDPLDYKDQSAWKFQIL
sequence,measurement,setting,value
CCTGAC,binding signal,FLI1,"1.49 fold enrichment (6-mer frequency, TF over GST control)"
same,binding signal,ELK1,"1.57 fold enrichment (6-mer frequency, TF over GST control)"
same,binding signal,GABPA,"1.49 fold enrichment (6-mer frequency, TF over GST control)"
same,binding signal,ERG,"1.48 fold enrichment (6-mer frequency, TF over GST control)"
same,binding signal,ELF1,"1.46 fold enrichment (6-mer frequency, TF over GST control)"
same,binding signal,EHF,"1.58 fold enrichment (6-mer frequency, TF over GST control)"
same,binding signal,SPI1,"1.44 fold enrichment (6-mer frequency, TF over GST control)"
same,binding signal,SPIB,"1.46 fold enrichment (6-mer frequency, TF over GST control)"
same,binding signal,ELK3,"1.56 fold enrichment (6-mer frequency, TF over GST control)"
same,binding signal,FEV,"1.5 fold enrichment (6-mer frequency, TF over GST control)"
same,binding signal,ETV5,"1.71 fold enrichment (6-mer frequency, TF over GST control)"
same,binding signal,HSF1,"1.2 fold enrichment (6-mer frequency, TF over GST control)"
same,binding signal,SPIC,"1.3 fold enrichment (6-mer frequency, TF over GST control)"
same,binding signal,ELF4,"1.42 fold enrichment (6-mer frequency, TF over GST control)"
same,binding signal,ELK4,"1.5 fold enrichment (6-mer frequency, TF over GST control)"
same,binding signal,ETV2,"1.61 fold enrichment (6-mer frequency, TF over GST control)"
same,binding signal,ELF3,"1.7 fold enrichment (6-mer frequency, TF over GST control)"
same,binding signal,CRX,"1.11 fold enrichment (6-mer frequency, TF over GST control)"
same,binding signal,ETV1,"1.61 fold enrichment (6-mer frequency, TF over GST control)"
